# An excerpt weighted towards active compounds, which were near 2.8% of everything screened.
# Pol iota inh – qHTS for Inhibitors of Polymerase Iota; hit rate 1% among 390,000; AID 588590, 2011; Pol iota fluorescent replication assay, 10 min; Potency, µM (top dose mostly 115 µM), most hits filed as inhibitors; DNA polymerase iota (Homo sapiens), Q9UNA4
#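 Pol iota at 10 nM preincubated 15 min with compounds at room temperature; reaction started with fluorescent substrate, 50 nM final. Fluorescence read kinetically at 0 and 10 min; buffer-only wells as negative control.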
# Pol kappa inh – qHTS for Inhibitors of Polymerase Kappa. DNA polymerase kappa (Homo sapiens), Q9UBT6. purified Pol kappa, fluorescent DNA synthesis assay, 10 min. Potency, µM (top dose mostly 107 µM), actives largely listed as inhibitors. hit rate 0.53% among 400,000. AID 588579, 2011
#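 50 nM final substrate added after 15 min RT preincubation of 10 nM Pol kappa with compound; fluorescence read at 0 and 10 min.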
# PI5P4Ka inh – qHTS for Inhibitors of phosphatidylinositol 5-phosphate 4-kinase (PI5P4K). Phosphatidylinositol 5-phosphate 4-kinase type-2 alpha (Homo sapiens), P48426. PI5P4Kalpha enzyme, ADP-Glo luminescence, 60 min; stronger effect = lower value. max response, %. hit rate 1.2% among 330,000. AID 652105, 2013; active = max response of -50% or lower; inconclusive = between -30% and -50%; inactive = -30% or higher; also: value at the top dose of about 77 µM
#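 qHTS, 1536-well: enzyme/substrate mix, compound by pin tool, 5 microM ATP final; RT 60 min; ADP-Glo reagents 1 (45 min) then 2 (30 min); luminescence.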
# POLH inh – qHTS for Inhibitors of Polymerase Eta; recombinant Pol eta, fluorescent DNA replication assay; Potency, µM (series often up to 114 µM), usual class: inhibitors; hit rate 1.2% among 390,000; AID 588591, 2011
# Target sequence (Q9Y253 whole entry, looked up): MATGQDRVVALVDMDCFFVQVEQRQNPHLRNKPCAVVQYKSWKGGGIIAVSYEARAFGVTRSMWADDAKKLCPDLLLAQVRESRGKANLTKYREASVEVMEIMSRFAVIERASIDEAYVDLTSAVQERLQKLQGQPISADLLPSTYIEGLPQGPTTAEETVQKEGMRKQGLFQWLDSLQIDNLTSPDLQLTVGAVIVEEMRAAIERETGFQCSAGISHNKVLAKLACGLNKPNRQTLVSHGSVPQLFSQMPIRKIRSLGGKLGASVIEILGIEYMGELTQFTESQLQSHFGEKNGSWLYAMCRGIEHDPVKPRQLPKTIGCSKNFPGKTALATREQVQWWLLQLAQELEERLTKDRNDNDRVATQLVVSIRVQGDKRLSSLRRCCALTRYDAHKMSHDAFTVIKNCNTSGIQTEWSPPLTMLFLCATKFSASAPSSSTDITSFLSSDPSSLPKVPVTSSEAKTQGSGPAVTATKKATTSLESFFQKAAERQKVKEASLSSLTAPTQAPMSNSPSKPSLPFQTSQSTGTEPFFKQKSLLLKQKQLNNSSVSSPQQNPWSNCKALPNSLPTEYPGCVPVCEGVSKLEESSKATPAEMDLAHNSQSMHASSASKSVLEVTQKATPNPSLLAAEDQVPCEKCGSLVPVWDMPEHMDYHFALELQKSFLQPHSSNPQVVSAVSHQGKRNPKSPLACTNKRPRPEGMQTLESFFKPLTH
#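 Pol eta (10 nM) was preincubated with compounds for 15 min at room temperature, after which fluorescent replication substrate (50 nM final) was added to start the reaction. Fluorescence was read kinetically at 0 and 10 min.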
# WRN inhibitor – qHTS for Inhibitors of WRN Helicase | hit rate 0.46% among 360,000 | Bifunctional 3'-5' exonuclease/ATP-dependent helicase WRN (Homo sapiens), Q14191 | AID 651768, 2012 | Potency, µM (doses to about 114 µM), most hits filed as inhibitors | WRN helicase unwinding, fluorescent forked duplex, kinetic; also: nearly all actives have a fitted effect of over 55% in size
#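 WRN at 20 nM final was preincubated with compound for 15 min at room temperature; reaction started with 100 nM forked duplex oligonucleotide carrying fluorophore and quencher plus 2 mM ATP (final). Unwinding followed kinetically by red fluorescence (ex 525/em 598 nm).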
# Pol beta inh – qHTS Assay for Inhibitors of DNA Polymerase Beta. P06746. Pol beta primer extension/strand displacement, fluorescence kinetic. Potency, µM (series often up to 114 µM), usual class: inhibitors. hit rate 1.3% among 340,000. AID 485314, 2010
#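 Preincubation: enzyme (10 nM) with compound, 15 min, RT. Reaction: substrate added to 50 nM final. Reads: 0 and 10 min. Analysis: normalized, Hill fit.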
# Numbers stand for hits; – = inactive; ? = inconclusive; · = not tested or not shown; ! = not confirmed by another sample; [ ] = another dose, or the depositor's remark. Unless noted, calls follow the shape of the dose curve; as a rule, active = well fitted curve in the direction sought with a large enough effect; inconclusive = small, poorly fitted or top-dose-only effect, or another doubt; inactive = no such curve, though single readings can be large; an effect the other way counts as inactive or inconclusive.
SMILES,Pol iota inh,Pol kappa inh,PI5P4Ka inh,POLH inh,WRN inhibitor,Pol beta inh
Cc1ccc2c(CC(=O)N3CCN(S(=O)(=O)c4ccc5c(c4)OCCO5)CC3)coc2c1,–,–,–,–,–,–
O=C(CCl)N1CCN2C(=O)c3ccccc3C12c1ccc(Cl)cc1 (stereo unspecified),–,–,–,79µM,–,–
COc1ccc(Cn2c(CNS(=O)(=O)c3ccc4c(c3)CCCC4)nc3cccnc32)cc1,–,–,·,–,·,–
Cc1nn(CC(=O)NCCc2cccs2)c(=O)c2nn(-c3ccccc3)c(C)c12,35.5µM,–,–,–,–[11.6 µM],?
CCCN(CCC)CCNC(=O)c1cc(Sc2ccc(Cl)cc2)nc2ccccc12,–,–,·,–,·,–
O=[N+]([O-])c1ccc2c(c1)/C(=N\O)c1ccccc1-2,–,–,–,–,–,–
Oc1ccc(N=C/C=C/c2ccc(Br)cc2)cc1-c1nc2ccccc2s1,·,·,·,·,·,13µM
C=CCN=c1scc(-c2ccco2)n1/N=C/c1ccc(O)c(O)c1O,1.78µM,22.4µM,-72.9,?,50.1µM,–
Cc1nc(CSc2ccc(Cl)cc2)cc(N2CCOCC2)n1,–,–,–,–,–,–
CO[C@@]1(NC(=O)CSCC#N)C(=O)N2C(C(=O)O)=C(CSc3nnnn3C)CS[C@@H]21,?,–,–,2.2µM!,·,–
COC(=O)[C@@]12C[C@@H](CC(=O)NCc3cccc4ccccc34)C(=O)N(Cc3ccc4c(c3)OCO4)C1=CCC(C)(C)C2,·,·,–,·,–,·
CCCn1c(CCC(=O)O)ccc1-c1ccc(OC)cc1,–,–,·,?,–,25µM
COc1ccc(-c2cnc3c(NC(C)=O)cc(-c4cccc(C(=O)NCCO)c4)cn23)cc1OC,·,·,–,·,–,·
CCCCn1nnnc1C(c1ccccc1)N1CCN(c2c(Cl)cncc2Cl)CC1 (stereo unspecified),·,·,–,·,–,·
O=C(/C=C/c1ccccc1Cl)NC1CCS(=O)(=O)C1 (stereo unspecified),–,–,-69,–,?,–
CCOC(=O)c1[nH]c(C)c(CCC(=O)Nc2ccc(N(CC)CC)cc2C)c1C,–,–,·,–,·,–
O=C(N/N=C\C=C\c1ccc(Br)cc1)c1ccc2c(c1)OCO2,?,–,–,–,–,35µM
CN=c1sc2c(n1C)C(=O)c1ccccc1C2=O,?,–,–,79µM,–,·
COc1cccc(NC(=O)Cn2c(=O)n(-c3ccc(C)cc3)c(=O)c3ccc(C(=O)NCc4ccco4)cc32)c1,–,–,·,–,·,–
CCCS(=O)(=O)c1c(S(=O)(=O)CCC)c2cc(C(C)(C)C)ccn2c1C(=O)c1ccccc1,–,–,·,89µM,·,–
COc1ccc(C#CC2=CC(=O)CC(C)(C)C2)cc1,·,·,–,–,–,·
COc1cc(/C=C2/C(=N)N3C(=NC2=O)SN=C3S(=O)(=O)C(C)C)ccc1OC(=O)c1ccco1,?,–,-75.2,79.4µM,–,–
OC(C1=C/C(=C\c2ccncc2)c2ccccc21)c1ccncc1 (stereo unspecified),–,–,·,·,·,·
CN(C)[C@@H]1C(=O)C(C(=O)NCN2CCCC2)=C(O)[C@@]2(O)C(=O)C3=C(O)c4c(O)cccc4[C@@](C)(O)C3CC12 (stereo partly specified),·,·,·,·,·,0.501µM
O=C(COC(=O)C1CC2C=CC1C2)NCc1ccc(F)cc1 (stereo unspecified),–,–,–,–,–,–
SMILES,Pol iota inh,Pol kappa inh,PI5P4Ka inh,POLH inh,WRN inhibitor,Pol beta inh
CCOc1ccc(Nc2c3ccccc3nc3ccccc23)cc1,–,–,–,–,?,20µM
Cc1sc2ccccc2[n+]1CC(=O)O,?,–,–,–,50.1µM,–
Nc1ccc(O)c([N+](=O)[O-])c1,79µM,–,–,–,–,·
O=C(O)c1cc(NS(=O)(=O)c2ccc3ccccc3c2)ccc1O,?,–,–,–,–,–
Cc1ccccc1Nc1nnc(SCC(=O)NC(=O)NCc2ccco2)s1,22µM,?,·,?,–,?
Cc1ccccc1Nc1nc(N)c(C(=O)c2ccccc2Cl)s1,–,–,·,·,·,–
CC(C)CNC(=O)COC(=O)c1c2c(nc3ccccc13)CCC2,?,–,?,?,–,40µM
CCC(CC)C(=O)Nc1cccc(C(=O)NCc2ccco2)c1,40µM,?,·,?,–,3.2µM
COc1ccc(N(C(=O)Cc2cccs2)C2C=CS(=O)(=O)C2)cc1 (stereo unspecified),?,–,?,?,?,16µM
COc1cc(/C=C2\SC(=S)N(C(C(=O)O)c3ccccc3)C2=O)cc(OC)c1OC (stereo unspecified),?,–,–,–,–,–
O=c1[nH][nH]c(=S)n1C1CCCCC1,–,–,-69,–,56µM,–
COc1ccc(C(=O)Nc2c(N)nc(SCC(=O)Nc3ccc(NC(C)=O)cc3)[nH]c2=O)cc1OC,79.4µM,?,–,?,–,?
COC(=O)c1cc2sc(C)cc2n1Cc1ccccc1,–,–,·,–,·,–
N#CCNC(=O)C1CC(=O)N(CCc2ccc(F)cc2)C1 (stereo unspecified),–,–,–,–,–,–
Cc1nc(NC(=O)CSc2ccc(-c3nc4ccccc4[nH]3)cn2)sc1C,–,–,–,–,–,–
CC1Cc2ccccc2N1C(=O)CN1CCN(S(=O)(=O)c2ccc3c(c2)OCCCO3)CC1 (stereo unspecified),·,·,–,–,–,·
Cc1cccc(N2C(=O)/C(=C\c3ccc(C(=O)O)cc3)c3ccccc3C2=O)c1,–,–,–,45µM,–,–
CN(CCc1ccccc1)C(=O)c1ccc(NC(=O)Cc2ccc(NC(=O)C3CCN(C(=O)CCc4ccccc4)CC3)cc2)cc1,–,–,–,–,–,·
COc1ccc(NC(=O)CCS(=O)(=O)c2ccc3c(c2)oc(=O)n3C)cc1,50µM,–,–,?,–[11.6 µM],?
COc1cccc(/C=N/Nc2nnc(C)n2N)c1O,4µM,–,–,–,–,–
Fc1cccc2sc(Nc3nc4cc5c(cc4s3)OCO5)nc12,–,–,?,–,–,–
O=C(CSc1nc2ccccc2n1CCc1ccccc1)N1CCOCC1,–,–,–,–,–,–
O=C(C[n+]1cccc(Cl)c1)c1ccc(O)c(O)c1,?,2.2µM,·,·,·,·
Cc1cnc(C(=O)OCC(=O)c2csc(N3CCCCC3)n2)cn1,?,–,-60,25µM,?,45µM
CN(C(=O)c1cc2ccccc2oc1=O)C1(C)CCS(=O)(=O)C1 (stereo unspecified),–,–,–,–,–,–
